Our source for the EC50 values is PubChem BioAssay AID2704 (Broad Institute, 2010).

Active and inactive are the calls of the source.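 How the source made its calls: active means a dose-dependent loss of polyadenylated product, with a fitted EC50, the dose giving half the full effect; inactive means no dose-dependent effect seen.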

The test can be described thus: inhibitors of in vitro mRNA polyadenylation, dose response, orthogonal assay for polyadenylation inhibitor project, cell lysate, S. cerevisiae extracts, radioactive, gel readout (AID 2704). Conditions: S. cerevisiae extract, GAL7 RNA polyadenylation.

Consider `Cc1ccc2nc(/C(C#N)=C/c3ccc([N+](=O)[O-])o3)[nH]c2c1`, for which the concentration giving a half-maximal response (EC50) was 700 µM (active).

Take `CCOc1cc(/C=C2\N=C(SC(C)C(N)=O)N(c3ccc(OC(F)F)cc3)C2=O)ccc1O` (stereo unspecified): the EC50 was 410 µM (active). Under `COc1cc(/C=C2/CC/C(=C/c3ccc(O)c(OC)c3)C2=O)ccc1O` stands 400 µM (active). Under `N#C/C(=C/c1ccc([N+](=O)[O-])o1)c1nc2ccccc2[nH]1` stands 1100 µM (active). Under `N#CC1(C#N)C2=C(CCCC2)NC(c2ccccc2)C1(C#N)C#N` (stereo unspecified) stands 280 µM (active); under `Cc1ccc(-c2nn3c(C)nnc3s2)cc1NC(=O)CSc1ccc(Cl)cc1`, 900 µM (active).
